Data published in PubChem BioAssay (NCATS).
“And” between values parts separate entries of the source, which are not always exact repeats. Equal entries are not always repeated. Records with an inconclusive call do not appear. A number with no mark means an inactive call. The source made the active and inactive calls. The call rests on the fitted dose curve; in most records, active means well fitted cell-killing curve with a large enough effect; inconclusive means small, poorly fitted or top-dose-only effect; inactive means flat fitted curve, though single readings scatter.

What was measured:
[1] = Cellular viability qHTS for adrenocortical cancer (ACC) cell line SW-13 (AID 1963989); conditions: SW-13 ACC cells viability, CellTiter-Glo, 48 h; activity (max response): active compounds read low; further: nearly all actives have a fitted effect of over 65% in size;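 on activity (max response): cells grown in serum-free medium with ITS supplement; on the % scale 0 is the no-effect control and ±100 the full control effect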
How it was run: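 Compound titrations (up to 46 uM final, in DMSO) were applied to SW-13 cells for 48 h at 37C/5% CO2. Reading used CellTiter-Glo after 20 min at room temperature; fitted curves yielded IC50 and efficacy.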

[2] = Cellular viability qHTS for adrenocortical cancer (ACC) cell line NCI-H295R (AID 1963990); further: nearly all actives have a fitted effect of over 60% in size
How it was run: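 Readout: CellTiter-Glo luminescence, 20 min RT. Exposure: 48 h, 37C/5% CO2. Cells: NCI-H295R, ITS-DMEM serum-free. Range: up to 46 uM. Analysis: 4PL fit, IC50 plus efficacy.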
Potency means the concentration at half of the fitted maximal effect.

C[C@]12CC[C@@H]3c4ccc(O)cc4CC[C@H]3[C@@H]1CCC2=O
activity (max response) [1]: -14.1%

CN1CCN(C2=Nc3ccccc3Oc3ccc(Cl)cc32)CC1
activity (max response) [1]: -13.7%

Nc1ccc(S(=O)(=O)Nc2ccc(Cl)nn2)cc1
activity (max response) [1]: 1.77%

CC(C)C(=O)OCc1cccc(OC(=O)[C@@H]2N3C(=O)[C@@H](NC(=O)Cc4ccccc4)[C@H]3SC2(C)C)c1
activity (max response) [1]: 14.5%

CCC(CN)=C(c1ccccc1)c1ccccc1
activity (max response) [1]: -12.8%

CO[C@]12C[C@@H](COC(=O)c3cncc(Br)c3)CN(C)[C@@H]1Cc1cn(C)c3cccc2c13
activity (max response) [1]: 3.85%

O=C1NC(=O)/C(=C/c2ccc(-c3ccc(F)cc3O)o2)S1
Potency [1]: 28.2 µM (active)

C/C(=C(\CCO)SS/C(CCO)=C(\C)N(C=O)Cc1cnc(C)nc1N)N(C=O)Cc1cnc(C)nc1N
activity (max response) [1]: 7.36%

COC(=O)C1=C(C)NC(C)=C(C(=O)OCC(C)=O)C1c1ccccc1[N+](=O)[O-] (stereo not drawn)
Potency [1]: 16.4 µM (active)

CCCCOCCOCCOCc1cc2c(cc1CCC)OCO2
activity (max response) [1]: 0.496% and -9.13%

C[C@H]1C[C@@H]2[C@H]([C@@H](O)C[C@@]3(C)[C@H]2CC[C@]3(O)C(=O)CO)[C@@]2(C)C=CC(=O)C=C12
activity (max response) [1]: 8.4% and 9.49%

COc1cc2c3c(n(CCCn4ccnc4)c(=O)c2cc1OC)-c1cc2c(cc1C3=O)OCO2
Potency [1]: 0.0316 µM (active)

COc1cc2c(NC3CCN(C4CCCCC4)CC3)nc(N3CCCN(C(C)C)CC3)nc2cc1OCCCN1CCCCC1
Potency [1]: 3.16 µM (active)

CCOc1ccc2nc(S(N)(=O)=O)sc2c1
activity (max response) [1]: -20.8%

CC/C(=C(\c1ccccc1)c1ccc(OCCN(C)C)cc1)c1ccccc1
Potency [1]: 6.31 µM (active)

C=CC(=O)Nc1ccc(F)c(-c2ncnc3[nH]cc(C(=O)OCC)c23)c1
Potency [1]: 22.4 µM (active)

Cc1cccc(-c2[nH]ncc2-c2ccc3ncccc3n2)n1
activity (max response) [1]: 4.45%

CCCCCC=CCC=CCCCCCCCC(=O)OCC
activity (max response) [1]: -4.47%

CCCC(C(=O)OCCN(CC)CC)(c1ccccc1)c1ccccc1
Potency [1]: 20.6 µM (active)

CCc1nn(CCCN2CCN(c3cccc(Cl)c3)CC2)c(=O)n1CCOc1ccccc1
Potency [1]: 14.6 µM (active)

C[C@H](NC(=O)[C@H]1NCC[C@@H]1O)c1ccc(-c2noc(CCC3CCCC3)n2)cc1
activity (max response) [1]: -20.3%

Cc1cc(O)c(-c2ccc([C@@H](C)CN)cc2)c2c1[nH]c(=O)c1sccc12
activity (max response) [1]: -7.01%

c1ccc(-c2ccc(C(c3ccccc3)n3ccnc3)cc2)cc1 (stereo not drawn)
Potency [1]: 18.4 µM (active)

Cc1c(Cl)cccc1Nc1ccccc1C(=O)O
activity (max response) [1]: -8.75%

CCS(=O)(=O)c1ccc2oc(-c3ccc4ccccc4c3)nc2c1
activity (max response) [1]: 1.49%
Potency [2]: inactive

Cc1ccc(NS(=O)(=O)c2ccc3c(c2)C2C=CCC2C(c2ccc(C(=O)O)cc2)N3)cc1C (stereo not drawn)
activity (max response) [1]: -1.16%
Potency [2]: inactive

CN(CC1(C)CCCO1)S(=O)(=O)c1ccc(Cl)c(S(N)(=O)=O)c1 (stereo not drawn)
activity (max response) [1]: 13.7%
Potency [2]: inactive

CC(C)(Cc1c[nH]c2ccccc12)NCC(O)COc1ccccc1C#N (stereo not drawn)
activity (max response) [1]: -3.72%
Potency [2]: inactive

N[C@@H](CCC(=O)O)C(=O)N[C@@H](Cc1c[nH]c2ccccc12)C(=O)O
activity (max response) [1]: 9.67%
Potency [2]: inactive

[O-][n+]1ccccc1SSc1cccc[n+]1[O-]
Potency [1]: 1.59 µM (active)
Potency [2]: 0.0893 µM (active)

CN(C)N(C)C(=O)[C@@]1(Cc2ccccc2)CCCN(C(=O)[C@@H](Cc2c[nH]c3ccccc23)NC(=O)C(C)(C)N)C1
activity (max response) [1]: -15.4%
Potency [2]: inactive

CCC(CC)C(c1ccc(Nc2nc3ccccc3s2)cc1)n1cncn1 (stereo not drawn)
Potency [1]: 22.4 µM (active)
Potency [2]: 17.8 µM (active)

CC(C)(Oc1ccc(Cl)cc1)C(=O)OCCCOC(=O)C(C)(C)Oc1ccc(Cl)cc1
activity (max response) [1]: 0.371%
Potency [2]: inactive

C/C(=C1\CCOC(=O)S1)N(C=O)Cc1cnc(C)nc1N
activity (max response) [1]: -4.19%
Potency [2]: inactive

CCOc1ccc(-n2c([C@@H](C)N(Cc3cccnc3)C(=O)Cc3ccc(F)c(C(F)(F)F)c3)nc3ncccc3c2=O)cc1
activity (max response) [1]: -7.78%
Potency [2]: inactive

C[C@H]1CC2[C@@H]3CCC4=CC(=O)C=C[C@]4(C)[C@@]3(F)[C@@H](O)C[C@]2(C)[C@@]1(O)C(=O)CO (stereo partly drawn)
activity (max response) [1]: -7.86%
Potency [2]: inactive
